Reference: article PMC11006913

What was measured:
Test in all cases: PBM; 200 nM protein, PBS
Details in all cases: dsDNA, one strand shown
[1] = biological target: CRX (Homo sapiens, UniProt O43186 26-111)
[2] = biological target: CRX (Homo sapiens, UniProt O43186 26-111, E42D)
[3] = biological target: PITX2 (Homo sapiens, UniProt Q99697 72-157)
[4] = biological target: CRX (Homo sapiens, UniProt O43186 26-111, R41L)
[5] = biological target: VAX1 (Homo sapiens, UniProt Q5SQQ9 86-172)
[6] = biological target: VAX1 (Homo sapiens, UniProt Q5SQQ9 86-172, T142I)
[7] = biological target: VAX1 (Homo sapiens, UniProt Q5SQQ9 86-172, K157R)
[8] = biological target: NKX3-2 (Homo sapiens, UniProt P78367 192-278, P234S)
[9] = biological target: NKX3-2 (Homo sapiens, UniProt P78367 192-278)
Sequence of NKX3-2 (Homo sapiens, UniProt P78367 192-278) (P78367 192-278): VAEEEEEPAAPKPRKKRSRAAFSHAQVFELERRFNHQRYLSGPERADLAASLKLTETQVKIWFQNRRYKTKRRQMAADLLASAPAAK

Sequence of CRX (Homo sapiens, UniProt O43186 26-111, E42D) (O43186 26-111 E42D): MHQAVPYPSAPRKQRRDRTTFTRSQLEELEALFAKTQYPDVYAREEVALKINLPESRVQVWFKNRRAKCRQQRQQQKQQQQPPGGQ
Sequence of CRX (Homo sapiens, UniProt O43186 26-111, R41L) (O43186 26-111 R41L): as the sequence (O43186 26-111 E42D) above, with R16L, D17E counted along it
Sequence of CRX (Homo sapiens, UniProt O43186 26-111) (O43186 26-111): as the sequence (O43186 26-111 E42D) above, with D17E counted along it
Sequence of VAX1 (Homo sapiens, UniProt Q5SQQ9 86-172, K157R) (Q5SQQ9 86-172 K157R): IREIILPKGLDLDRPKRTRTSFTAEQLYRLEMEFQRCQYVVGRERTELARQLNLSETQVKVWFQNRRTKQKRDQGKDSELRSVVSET
Sequence of VAX1 (Homo sapiens, UniProt Q5SQQ9 86-172) (Q5SQQ9 86-172): as the sequence (Q5SQQ9 86-172 K157R) above, with R72K counted along it
Sequence of VAX1 (Homo sapiens, UniProt Q5SQQ9 86-172, T142I) (Q5SQQ9 86-172 T142I): as the sequence (Q5SQQ9 86-172 K157R) above, with T57I, R72K counted along it
Sequence of NKX3-2 (Homo sapiens, UniProt P78367 192-278, P234S) (P78367 192-278 P234S): as the sequence (P78367 192-278) above, with P43S counted along it

ATAATCCC
binding signal [1]: 13.5 upbm affinity estimate (log intensity, higher = more binding, comparable within an allelic series)
binding signal [2]: 13.7 upbm affinity estimate (log intensity, higher = more binding, comparable within an allelic series)
binding signal [3]: 13.2 upbm affinity estimate (log intensity, higher = more binding, comparable within an allelic series)
binding signal [4]: 13.7 upbm affinity estimate (log intensity, higher = more binding, comparable within an allelic series)

AAGGATTA
binding signal [1]: 13.4 upbm affinity estimate (log intensity, higher = more binding, comparable within an allelic series)
binding signal [2]: 13.4 upbm affinity estimate (log intensity, higher = more binding, comparable within an allelic series)
binding signal [3]: 13.2 upbm affinity estimate (log intensity, higher = more binding, comparable within an allelic series)
binding signal [4]: 13.4 upbm affinity estimate (log intensity, higher = more binding, comparable within an allelic series)

AGATTATC
binding signal [1]: 13.2 upbm affinity estimate (log intensity, higher = more binding, comparable within an allelic series)
binding signal [2]: 13.1 upbm affinity estimate (log intensity, higher = more binding, comparable within an allelic series)
binding signal [3]: 12.5 upbm affinity estimate (log intensity, higher = more binding, comparable within an allelic series)
binding signal [4]: 13.2 upbm affinity estimate (log intensity, higher = more binding, comparable within an allelic series)

ATAATCCA
binding signal [1]: 13.2 upbm affinity estimate (log intensity, higher = more binding, comparable within an allelic series)
binding signal [2]: 13.3 upbm affinity estimate (log intensity, higher = more binding, comparable within an allelic series)
binding signal [3]: 13 upbm affinity estimate (log intensity, higher = more binding, comparable within an allelic series)
binding signal [4]: 13.3 upbm affinity estimate (log intensity, higher = more binding, comparable within an allelic series)

CGGGATTA
binding signal [1]: 13.4 upbm affinity estimate (log intensity, higher = more binding, comparable within an allelic series)
binding signal [2]: 13.4 upbm affinity estimate (log intensity, higher = more binding, comparable within an allelic series)
binding signal [3]: 13.3 upbm affinity estimate (log intensity, higher = more binding, comparable within an allelic series)
binding signal [4]: 13.3 upbm affinity estimate (log intensity, higher = more binding, comparable within an allelic series)

AAGATTAA
binding signal [1]: 12.9 upbm affinity estimate (log intensity, higher = more binding, comparable within an allelic series)
binding signal [2]: 12.9 upbm affinity estimate (log intensity, higher = more binding, comparable within an allelic series)
binding signal [3]: 12.5 upbm affinity estimate (log intensity, higher = more binding, comparable within an allelic series)
binding signal [4]: 12.6 upbm affinity estimate (log intensity, higher = more binding, comparable within an allelic series)

GGAGATTA
binding signal [1]: 13.2 upbm affinity estimate (log intensity, higher = more binding, comparable within an allelic series)
binding signal [2]: 13.2 upbm affinity estimate (log intensity, higher = more binding, comparable within an allelic series)
binding signal [3]: 12.9 upbm affinity estimate (log intensity, higher = more binding, comparable within an allelic series)
binding signal [4]: 13.1 upbm affinity estimate (log intensity, higher = more binding, comparable within an allelic series)

GGATTAGA
binding signal [1]: 13.3 upbm affinity estimate (log intensity, higher = more binding, comparable within an allelic series)
binding signal [2]: 13.2 upbm affinity estimate (log intensity, higher = more binding, comparable within an allelic series)
binding signal [3]: 13.1 upbm affinity estimate (log intensity, higher = more binding, comparable within an allelic series)
binding signal [4]: 13.1 upbm affinity estimate (log intensity, higher = more binding, comparable within an allelic series)

CCGGTGCG
binding signal [1]: 8.15 upbm affinity estimate (log intensity, higher = more binding, comparable within an allelic series)
binding signal [2]: 8.24 upbm affinity estimate (log intensity, higher = more binding, comparable within an allelic series)
binding signal [5]: 7.06 upbm affinity estimate (log intensity, higher = more binding, comparable within an allelic series)
binding signal [6]: 7.11 upbm affinity estimate (log intensity, higher = more binding, comparable within an allelic series)
binding signal [4]: 8.27 upbm affinity estimate (log intensity, higher = more binding, comparable within an allelic series)
binding signal [7]: 7.12 upbm affinity estimate (log intensity, higher = more binding, comparable within an allelic series)

GAGATTAA
binding signal [1]: 13.1 upbm affinity estimate (log intensity, higher = more binding, comparable within an allelic series)
binding signal [2]: 13.1 upbm affinity estimate (log intensity, higher = more binding, comparable within an allelic series)
binding signal [3]: 12.8 upbm affinity estimate (log intensity, higher = more binding, comparable within an allelic series)
binding signal [4]: 12.8 upbm affinity estimate (log intensity, higher = more binding, comparable within an allelic series)

AGGATTAT
binding signal [1]: 13.4 upbm affinity estimate (log intensity, higher = more binding, comparable within an allelic series)
binding signal [2]: 13.5 upbm affinity estimate (log intensity, higher = more binding, comparable within an allelic series)
binding signal [3]: 13.2 upbm affinity estimate (log intensity, higher = more binding, comparable within an allelic series)
binding signal [4]: 13.5 upbm affinity estimate (log intensity, higher = more binding, comparable within an allelic series)

ATAGATTA
binding signal [1]: 12.7 upbm affinity estimate (log intensity, higher = more binding, comparable within an allelic series)
binding signal [2]: 12.5 upbm affinity estimate (log intensity, higher = more binding, comparable within an allelic series)
binding signal [3]: 12.3 upbm affinity estimate (log intensity, higher = more binding, comparable within an allelic series)
binding signal [4]: 12.3 upbm affinity estimate (log intensity, higher = more binding, comparable within an allelic series)

CAGGTGCG
binding signal [1]: 8.4 upbm affinity estimate (log intensity, higher = more binding, comparable within an allelic series)
binding signal [2]: 8.3 upbm affinity estimate (log intensity, higher = more binding, comparable within an allelic series)
binding signal [4]: 8.29 upbm affinity estimate (log intensity, higher = more binding, comparable within an allelic series)

CACCAGTC
binding signal [1]: 8.16 upbm affinity estimate (log intensity, higher = more binding, comparable within an allelic series)
binding signal [2]: 8.23 upbm affinity estimate (log intensity, higher = more binding, comparable within an allelic series)
binding signal [4]: 8.2 upbm affinity estimate (log intensity, higher = more binding, comparable within an allelic series)

GAAATCCA
binding signal [1]: 10.7 upbm affinity estimate (log intensity, higher = more binding, comparable within an allelic series)
binding signal [2]: 10.4 upbm affinity estimate (log intensity, higher = more binding, comparable within an allelic series)
binding signal [4]: 10.6 upbm affinity estimate (log intensity, higher = more binding, comparable within an allelic series)

CCGGTCGA
binding signal [1]: 8.51 upbm affinity estimate (log intensity, higher = more binding, comparable within an allelic series)
binding signal [2]: 8.46 upbm affinity estimate (log intensity, higher = more binding, comparable within an allelic series)
binding signal [4]: 8.45 upbm affinity estimate (log intensity, higher = more binding, comparable within an allelic series)

GATTATCC
binding signal [1]: 12.9 upbm affinity estimate (log intensity, higher = more binding, comparable within an allelic series)
binding signal [2]: 12.9 upbm affinity estimate (log intensity, higher = more binding, comparable within an allelic series)
binding signal [4]: 12.8 upbm affinity estimate (log intensity, higher = more binding, comparable within an allelic series)

AGATTATG
binding signal [1]: 12.7 upbm affinity estimate (log intensity, higher = more binding, comparable within an allelic series)
binding signal [2]: 12.6 upbm affinity estimate (log intensity, higher = more binding, comparable within an allelic series)
binding signal [4]: 12.6 upbm affinity estimate (log intensity, higher = more binding, comparable within an allelic series)

GGTTGCCA
binding signal [1]: 8.28 upbm affinity estimate (log intensity, higher = more binding, comparable within an allelic series)
binding signal [2]: 8.39 upbm affinity estimate (log intensity, higher = more binding, comparable within an allelic series)
binding signal [4]: 8.41 upbm affinity estimate (log intensity, higher = more binding, comparable within an allelic series)

ACCGCACC
binding signal [1]: 8.25 upbm affinity estimate (log intensity, higher = more binding, comparable within an allelic series)
binding signal [2]: 8.39 upbm affinity estimate (log intensity, higher = more binding, comparable within an allelic series)
binding signal [4]: 8.35 upbm affinity estimate (log intensity, higher = more binding, comparable within an allelic series)

GGGCTCCA
binding signal [1]: 8.35 upbm affinity estimate (log intensity, higher = more binding, comparable within an allelic series)
binding signal [2]: 8.31 upbm affinity estimate (log intensity, higher = more binding, comparable within an allelic series)
binding signal [4]: 8.31 upbm affinity estimate (log intensity, higher = more binding, comparable within an allelic series)

ACTGGACC
binding signal [1]: 8.04 upbm affinity estimate (log intensity, higher = more binding, comparable within an allelic series)
binding signal [2]: 8.07 upbm affinity estimate (log intensity, higher = more binding, comparable within an allelic series)
binding signal [4]: 8.11 upbm affinity estimate (log intensity, higher = more binding, comparable within an allelic series)

GCCTGACA
binding signal [1]: 8.49 upbm affinity estimate (log intensity, higher = more binding, comparable within an allelic series)
binding signal [2]: 8.43 upbm affinity estimate (log intensity, higher = more binding, comparable within an allelic series)
binding signal [4]: 8.39 upbm affinity estimate (log intensity, higher = more binding, comparable within an allelic series)

ATAAAACC
binding signal [1]: 10.7 upbm affinity estimate (log intensity, higher = more binding, comparable within an allelic series)
binding signal [2]: 10.4 upbm affinity estimate (log intensity, higher = more binding, comparable within an allelic series)
binding signal [4]: 10.2 upbm affinity estimate (log intensity, higher = more binding, comparable within an allelic series)

AAGTAATA
binding signal [1]: 10.4 upbm affinity estimate (log intensity, higher = more binding, comparable within an allelic series)
binding signal [2]: 10.3 upbm affinity estimate (log intensity, higher = more binding, comparable within an allelic series)
binding signal [4]: 10.1 upbm affinity estimate (log intensity, higher = more binding, comparable within an allelic series)

CGAGCACG
binding signal [1]: 8.2 upbm affinity estimate (log intensity, higher = more binding, comparable within an allelic series)
binding signal [2]: 8.12 upbm affinity estimate (log intensity, higher = more binding, comparable within an allelic series)
binding signal [4]: 8.16 upbm affinity estimate (log intensity, higher = more binding, comparable within an allelic series)

CGATAATC
binding signal [1]: 12.8 upbm affinity estimate (log intensity, higher = more binding, comparable within an allelic series)
binding signal [2]: 12.7 upbm affinity estimate (log intensity, higher = more binding, comparable within an allelic series)
binding signal [4]: 12.7 upbm affinity estimate (log intensity, higher = more binding, comparable within an allelic series)

AATATTAC
binding signal [1]: 10.1 upbm affinity estimate (log intensity, higher = more binding, comparable within an allelic series)
binding signal [2]: 9.84 upbm affinity estimate (log intensity, higher = more binding, comparable within an allelic series)
binding signal [4]: 9.61 upbm affinity estimate (log intensity, higher = more binding, comparable within an allelic series)

ACGCCACG
binding signal [1]: 8.27 upbm affinity estimate (log intensity, higher = more binding, comparable within an allelic series)
binding signal [2]: 8.14 upbm affinity estimate (log intensity, higher = more binding, comparable within an allelic series)
binding signal [4]: 8.23 upbm affinity estimate (log intensity, higher = more binding, comparable within an allelic series)

GCTATTTA
binding signal [1]: 10.3 upbm affinity estimate (log intensity, higher = more binding, comparable within an allelic series)
binding signal [2]: 10.1 upbm affinity estimate (log intensity, higher = more binding, comparable within an allelic series)
binding signal [4]: 10 upbm affinity estimate (log intensity, higher = more binding, comparable within an allelic series)

AGAATCCC
binding signal [1]: 10.2 upbm affinity estimate (log intensity, higher = more binding, comparable within an allelic series)
binding signal [2]: 10 upbm affinity estimate (log intensity, higher = more binding, comparable within an allelic series)
binding signal [4]: 10.1 upbm affinity estimate (log intensity, higher = more binding, comparable within an allelic series)

ACCAGTCG
binding signal [1]: 8.53 upbm affinity estimate (log intensity, higher = more binding, comparable within an allelic series)
binding signal [2]: 8.43 upbm affinity estimate (log intensity, higher = more binding, comparable within an allelic series)
binding signal [8]: 10.4 upbm affinity estimate (log intensity, higher = more binding, comparable within an allelic series)
binding signal [4]: 8.32 upbm affinity estimate (log intensity, higher = more binding, comparable within an allelic series)
binding signal [9]: 10.4 upbm affinity estimate (log intensity, higher = more binding, comparable within an allelic series)

CAGGAACG
binding signal [1]: 8.49 upbm affinity estimate (log intensity, higher = more binding, comparable within an allelic series)
binding signal [2]: 8.54 upbm affinity estimate (log intensity, higher = more binding, comparable within an allelic series)
binding signal [4]: 8.36 upbm affinity estimate (log intensity, higher = more binding, comparable within an allelic series)
